PI5P4Ka inh = PI5P4K alpha (human) kinase inhibition; PI5P4Kalpha enzyme, ADP-Glo luminescence, 60 min; active compounds read low; max response, %; hit rate 1.2% among 330,000; active = max response of -50% or lower; inconclusive = between -30% and -50%; inactive = -30% or higher; note: value at the top dose of about 77 µM
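Luminescence from ADP-Glo served as readout of PI5P4Kalpha activity in a qHTS format. Reaction: enzyme, substrate, compound, ATP at 5 microM final, 60 min at RT.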
WRN inhibitor = WRN helicase (human) inhibition. Q14191. WRN helicase unwinding, fluorescent forked duplex, kinetic. Potency, µM (top dose mostly 114 µM), inactives show at the top dose activity change, negative = inhibition, hits mostly inhibitors. hit rate 0.46% among 360,000. AID 651768; note: potency is the fitted concentration of half-maximal effect; nearly all actives have a fitted effect of over 55% in size
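Fluorescence dequenching readout, ex 525 nm/em 598 nm, kinetic mode: forked duplex DNA (100 nM final) with adjacent fluorophore and quencher unwound by WRN (20 nM final) with 2 mM ATP. Compound preincubation 15 min, room temperature.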
FEN1 inhibitor = inhibitors of human flap endonuclease 1; Recombinant FEN1 flap cleavage, fluorescence, 15 min; hit rate 0.35% among 390,000; Potency, µM (doses to about 114 µM), without a hit: at the highest dose activity change, negative = inhibition, hits mostly inhibitors; P39748; AID 588795; note: potency is the fitted concentration of half-maximal effect; nearly all actives have a fitted effect of over 65% in size
Target sequence (P39748 whole entry, looked up): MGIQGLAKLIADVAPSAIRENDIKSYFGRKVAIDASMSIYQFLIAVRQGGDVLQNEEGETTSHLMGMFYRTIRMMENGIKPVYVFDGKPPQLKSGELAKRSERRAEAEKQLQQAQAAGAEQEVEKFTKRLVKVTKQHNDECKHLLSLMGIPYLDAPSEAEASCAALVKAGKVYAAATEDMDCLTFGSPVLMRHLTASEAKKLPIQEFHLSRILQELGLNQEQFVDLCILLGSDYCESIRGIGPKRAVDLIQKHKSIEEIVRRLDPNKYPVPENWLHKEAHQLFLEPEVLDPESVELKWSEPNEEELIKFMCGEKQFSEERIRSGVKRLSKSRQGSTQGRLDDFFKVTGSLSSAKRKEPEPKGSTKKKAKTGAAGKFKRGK
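Reaction started by adding substrate (50 nM final) to 10 nM enzyme after 15 min room-temperature compound preincubation. Reads at 0 and 15 min, with data normalized and fitted to a four-parameter Hill equation.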
Tb PGK inh = T. brucei PGK inhibition; Potency, µM (doses to about 57.5 µM), for the others: top-dose activity change, negative = inhibition, hits mostly inhibitors; P07378; PGK/GAPDH coupled, Kinase-Glo luminescence, 60 min; hit rate 0.043% among 380,000; note: potency is the fitted concentration of half-maximal effect; nearly all actives have a fitted effect of over 60% in size
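Recombinant glycosomal PGK reaction used 1,3-bisphosphoglycerate generated in-well by GAPDH (100nM final) in 100mM TEA pH 7.6, 5mM MgCl2, 0.01% Tween-20. After 60 minutes at room temperature, ATP was read by Kinase-Glo Plus luminescence end-point.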
TDP1 inh = TDP1 (human) enzyme inhibition | hit rate 0.28% among 350,000 | AID 485290 | recombinant TDP1, AlphaScreen DNA substrate cleavage | Q9NUW8 | Potency, µM (top dose mostly 130 µM), for inactives: at the highest dose activity change, negative = inhibition, most hits filed as inhibitors; note: potency is the fitted concentration of half-maximal effect; nearly all actives have a fitted effect of over 40% in size
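Here, a 5' biotin and 3' phosphotyrosine-FITC DNA oligonucleotide reports Tdp1 activity: intact substrate bridges AlphaScreen beads, while cleavage leaves a 3' phosphate and drops signal. All incubations at room temperature.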
Tb PFK block = T. brucei PFK enzyme inhibition. hit rate 0.17% among 330,000. T. brucei PFK, ADP-Glo luminescence. O15648. Potency, µM (series often up to 57.5 µM), for inactives: at the highest dose activity, negative = inhibition, actives largely listed as inhibitors;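 note: potency is the fitted concentration of half-maximal effect; 0% = uninhibited 1x PFK enzyme wells and -100% = no-enzyme wells; nearly all actives have a fitted effect of over 60% in size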
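ADP-Glo luminescence quantified ADP after 45 min at room temperature, with 1.25 nM T. brucei PFK, 0.1 mM ATP and 0.5 mM fructose-6-phosphate in pH 8.0 TEA buffer. qHTS titrations up to 57 µM; curves classified by quality.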
The depositor's hits bear a star; ! = a repeat was not active; [ ] = another dose, or the depositor's remark. Compounds with a hit are over-represented: about 1.5% of the library has one in this group of screens. Unless noted, calls come from the whole dose curve; as a rule, active = well fitted curve in the direction sought with a large enough effect; inconclusive = small, poorly fitted or top-dose-only effect, or another doubt; inactive = no such curve, though single readings can be large; an effect the other way counts as inactive or inconclusive. Unless noted, % is set by controls: 0 for no effect and ±100 for the full control effect.

For Cn1c(=O)n(Cc2ccccc2Cl)c(=O)c2c1[nH]c(=S)n2C the results were PI5P4Ka inh -56*, WRN inhibitor inconclusive, FEN1 inhibitor -4%, Tb PGK inh 1% and Tb PFK block -14%.
For COc1ccc(Cn2ncc3c4sc(C)cc4n(C)c3c2=O)cc1 the results were TDP1 inh -3%.
`CCCCn1c(N)c(N(CCC(C)C)C(=O)c2cc(-c3ccco3)nc3ccccc23)c(=O)[nH]c1=O` gave PI5P4Ka inh -70*, WRN inhibitor -25%, FEN1 inhibitor -3%, Tb PGK inh 0% and Tb PFK block -24%.
For COc1ccc(OC)c(C2CC(=O)N3CN(c4ccccc4)CSC3=C2C#N)c1 (centres undefined) the results were PI5P4Ka inh -85*, WRN inhibitor -3%, FEN1 inhibitor inconclusive, Tb PGK inh -4%, TDP1 inh 8% and Tb PFK block -18%.
`O=C(CNS(=O)(=O)c1c(Cl)cccc1Cl)OCC(=O)c1ccc[nH]1` gave PI5P4Ka inh -51*, WRN inhibitor -4%[11.6 µM], FEN1 inhibitor -22%, Tb PGK inh -13%, TDP1 inh -3% and Tb PFK block -8%.
`N#Cc1ccccc1COC(=O)c1ccc2c(c1)OCCO2` gave PI5P4Ka inh 3, WRN inhibitor -7%, FEN1 inhibitor -9%, Tb PGK inh 2%, TDP1 inh 89µM* and Tb PFK block -3%.
For COC(=O)[C@@H](c1ccccc1Cl)N1CCc2sccc2C1 the results were TDP1 inh 0%.
`COc1ccccc1N=c1oc2cc(O)ccc2cc1C(N)=O` gave PI5P4Ka inh -71*, WRN inhibitor inconclusive, FEN1 inhibitor -8%, Tb PGK inh -8%, TDP1 inh 0% and Tb PFK block 0%.
For Cc1ccc(-c2cc(-c3ccccc3)c(C#N)c(N)n2)o1 the results were PI5P4Ka inh -58*, WRN inhibitor -19%, FEN1 inhibitor -23%, Tb PGK inh -9%, TDP1 inh 1% and Tb PFK block -24%.
`NC(=S)N/N=C/c1ccc(-c2cc(Cl)cc(Cl)c2)o1` gave PI5P4Ka inh inconclusive, WRN inhibitor -12%, FEN1 inhibitor -3%, Tb PGK inh -7% and TDP1 inh 6%.
COc1ccc(C=C2C(=O)c3ccccc3C2=O)cc1O was read as PI5P4Ka inh -60*, WRN inhibitor -21%, FEN1 inhibitor inconclusive, Tb PGK inh inconclusive, TDP1 inh 5% and Tb PFK block 1%.
COc1ccc(N=Nc2cc(OC)c(N)cc2OC)cc1 was read as PI5P4Ka inh -4, WRN inhibitor -10%, FEN1 inhibitor -18% and Tb PGK inh inactive.
O=C1C=CC(=O)N1c1ccc2ccccc2c1 was read as PI5P4Ka inh -11, WRN inhibitor 50µM*, FEN1 inhibitor -2% and Tb PGK inh -5%.
O=c1/c(=C/c2ccco2)sc2nc(-c3ccccc3Br)nn12 was read as PI5P4Ka inh inconclusive, WRN inhibitor inconclusive, FEN1 inhibitor 10%, Tb PGK inh -9%, TDP1 inh 2% and Tb PFK block -20%.
Screening CCOC(=O)c1c(NC(C)=O)sc2c(OCC(O)CNC(C)(C)C)c(Br)ccc12 (centres undefined) returned PI5P4Ka inh 2, WRN inhibitor 47%, FEN1 inhibitor 22µM*, TDP1 inh -3% and Tb PFK block -10%.
Screening Cc1ccc(S(=O)(=O)NN2C(=O)/C(=C/c3ccccn3)SC2=S)cc1 returned PI5P4Ka inh -14, WRN inhibitor -35%[57.1 µM], FEN1 inhibitor 6%, Tb PGK inh -8%, TDP1 inh 4% and Tb PFK block 2%.
Screening COc1ccc(CCn2c3c(c(=O)[nH]c2=S)CN(CC(C)C)CN3)cc1OC returned FEN1 inhibitor -3% and TDP1 inh 1%.
`Cc1ccc(NS(=O)(=O)c2cccc(C(=O)O)c2)cc1C` gave TDP1 inh 3%.
Screening COc1ccc2[nH]c(=O)c(-c3nnn(-c4ccccc4)n3)cc2c1 returned PI5P4Ka inh -14, WRN inhibitor 5%, FEN1 inhibitor 3%, Tb PGK inh -4%, TDP1 inh 6% and Tb PFK block 1%.
Screening COc1cc2c[n+](C)c3c4ccccc4ccc3c2cc1OC returned PI5P4Ka inh -10, WRN inhibitor -22%, FEN1 inhibitor 6.3µM* and Tb PGK inh 0%.
